Laboratory results published in PubChem BioAssay (NCATS).
Results filed as inconclusive are left out. A call without a number means that no potency is given here. Active and inactive are the calls of the source. Calls follow the shape of the dose curve; as a rule, active = well fitted cell-killing curve with a large enough effect; inconclusive = small, poorly fitted or top-dose-only effect, or effect the other way; inactive = flat fitted curve, though single readings scatter.

Experiments:
[1] = tested on: Tov-21-G; assay: Primary qHTS to identify gynecologic anti-cancer compounds using libraries of approved drugs and bioactive compounds (AID 1345084); details: Gynecologic cancer cell panel viability, ATPlite luminescence, 48 h; series mostly up to 57.5 µM; also: nearly all actives have a fitted effect of over 55% in size
Method in brief: (§1)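 ATP-based viability (ATPlite), 1,000 cells/well, 16 h pre-incubation, 48 h compound at 37 C, 5% CO2, 15 min RT before read.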

[2] = tested on: Tov112D; assay: as above; details: Gynecologic cancer cell panel viability, ATPlite luminescence, 48 h; series mostly up to 57.5 µM
Method in brief: as §1

Row | Structure (SMILES) | Potency [1] | Potency [2]
1 | O=S(=O)(NCc1cccc2ccccc12)c1cc(Cl)c(Oc2cccc(N3CCNCC3)c2)s1 | inactive | inactive
2 | c1cc(NCCc2c[nH]c3ccccc23)cc(Nc2ccncc2)c1 | inactive | inactive
3 | CNC(=O)c1cc(Oc2ccc(NC(=O)c3cccc(C(F)(F)F)c3)cc2)ccn1 | inactive | inactive
